Data from PubChem BioAssay AID651610 (Broad Institute, 2012).
About 3,900 (1.1%) of roughly 360,000 compounds were called active. Shown is part of a subset that was picked to be rich in actives. Unmarked numbers belong to inactive results.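 Rule for the calls: active = mean replicate inhibition score of at least 50 and every replicate individually at or above 50; inconclusive = only one of the two criteria met; inactive = mean below 50 and not all replicates reaching 50.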

Assay: inhibitors of HIV-1 Env-driven cell-cell fusion, primary screen, HeLa-JRFL effector, CEM21 target cells, luciferase (AID 651610);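 note: 0% = plate neutral controls and 100% = maraviroc near 300 nM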
Details: hits give high values; at 16.7 µM unless noted

SMILES | inhibition
C[C@@H]1CN([C@@H](C)CO)C(=O)c2cc(NC(=O)Nc3cccc4ccccc34)ccc2O[C@@H]1CN(C)C(=O)Nc1cccc2ccccc12 | 7.37%
COc1ccc2c3c(n(C)c2c1)[C@H](CO)N(C(=O)NC(C)C)CC31CCN(C(=O)NC(C)C)CC1 | 25.2%
C[C@@H]1CN([C@@H](C)CO)C(=O)c2cc(-c3ccccc3F)cnc2O[C@H]1CN(C)C(=O)C1CC1 | 15%
CCN1C[C@@H]2[C@@H]3C(=O)N(Cc4ccccc4)C(=O)[C@@H]3[C@](Cc3ccccc3)(C(=O)OC)N2C1=NC1CCCCC1 | 16.7% [at 12.3 µM]
C[C@@H]1CCCCO[C@@H](CN(C)Cc2ccncc2)[C@H](C)CN([C@@H](C)CO)C(=O)c2cc(NS(=O)(=O)c3ccccc3)ccc2O1 | 18.8%
Cc1noc(C)c1NC(=O)N[C@H]1CC[C@H](CC(=O)N2CCCCC2)O[C@@H]1CO | 4.43%
CN1[C@@H]2c3ccc(-c4ccc(F)cc4)c(=O)n3C[C@H]1[C@H](CO)[C@H]2C(=O)NC1CCC1 | 0.501%
Cc1ccc(S(=O)(=O)N[C@H]2CC[C@@H](CC(=O)NCc3ccc(Cl)c(Cl)c3)O[C@H]2CO)cc1 | 16.7%
CNC[C@H]1Oc2cc(-c3ccc(OC)cc3)ccc2S(=O)(=O)N([C@H](C)CO)C[C@@H]1C | 1.64%
C[C@H](CO)N1C[C@H](C)[C@@H](CN(C)Cc2ccncc2)Oc2ccc(NC(=O)Nc3ccccc3)cc2C1=O | 4.38%
C[C@@H]1CCCCO[C@H](CN(C)C)[C@H](C)CN([C@@H](C)CO)C(=O)c2cc(NS(=O)(=O)c3cn(C)cn3)ccc2O1 | 57.7% (active)
COc1cccc(NC(=O)N[C@@H]2CC[C@H](CC(=O)Nc3ccccc3)O[C@@H]2CO)c1 | -24.4%
COC(=O)[C@@]1(C)[C@H]2C(=O)N(Cc3ccccc3)C(=O)[C@H]2[C@H]2CN=C(SCC3CC3)N21 | 84% [at 12.3 µM] (active)
C[C@@H]1CCCCO[C@@H](CN(C)C(=O)Nc2ccccc2)[C@@H](C)CN([C@@H](C)CO)C(=O)c2cc(N(C)C)ccc2O1 | -2.93%
C[C@@H]1CN([C@@H](C)CO)C(=O)c2cccc(NS(=O)(=O)c3ccc(Cl)cc3)c2O[C@@H]1CN(C)Cc1ccccc1 | -7.04%
Cc1ccc(CN2CC(C(=O)N3CCN(S(=O)(=O)c4ccccc4)CC3)CC2=O)cc1 (configuration not stated) | 64.5% [at 12.3 µM] (active)
CN(C)c1ccnc(Nc2ccc(F)cc2)c1C#N | 2.55% [at 12.3 µM]
CCN1C(=O)[C@@H]2[C@@H](c3ccc(-c4cccc(Cl)c4)cc3)N3CCC[C@@]3(C(=O)OC)[C@@H]2C1=O | -3.1% [at 12.3 µM]
C[C@H]1CN([C@@H](C)CO)C(=O)Cc2cc(NC(=O)Nc3ccc(F)cc3)ccc2O[C@H]1CN(C)S(=O)(=O)c1ccccc1 | 54%
CN1C(=O)c2cc(NS(=O)(=O)CC(F)(F)F)ccc2OC[C@H]2O[C@@H](CC(=O)NCc3ccc(Cl)c(Cl)c3)CC[C@@H]21 | -8.14%
Cc1ccc(C(NC(=O)C2CCN(CCOc3ccc(Cl)cc3Cl)CC2)c2ccccn2)cc1 (configuration not stated) | 6.28% [at 12.3 µM]
C/C=C/c1cnc2c(c1)C(=O)N([C@@H](C)CO)C[C@@H](C)[C@H](CN(C)C(=O)c1cnccn1)O2 | 4.56%
O=C(O)CC/C(=C\c1cc2c(cc1Br)OCO2)c1nc2ccccc2s1 | -9.93% [at 12.3 µM]
C[C@@H]1CCCCO[C@@H](CN(C)CC2CCCCC2)[C@H](C)CN([C@H](C)CO)C(=O)c2cc(NC(=O)C3CCCCC3)ccc2O1 | 68.4% (active)

SMILES | inhibition
COC(=O)[C@@]12C[C@@H](CC(=O)NCc3cccc(C(F)(F)F)c3)C(=O)N(Cc3ccco3)C1=CCC(C)(C)C2 | 74.9% [at 12.3 µM] (active)
COc1ccc(CN(C)C[C@@H]2OCCCC[C@@H](C)Oc3ccc(NC(=O)Nc4ccc(OC)cc4)cc3C(=O)N([C@@H](C)CO)C[C@@H]2C)cc1 | -18.5%
Cc1ccc(F)cc1S(=O)(=O)N[C@@H]1CCN(Cc2ccc(-c3ccccc3)cc2)C1 | -7.12%
CC1CCN(C(=O)c2cc3nc(C4CC4)cc(C(F)(F)F)n3n2)CC1 | 12.6% [at 12.3 µM]
COCC(=O)N1C[C@@H](C)[C@H](OC)CN(C)C(=O)c2ccc(NC(=O)c3ccc(F)cc3)cc2OC[C@H]1C | 19.1%
C[C@H](CO)N1C[C@H](C)[C@@H](CN(C)Cc2ccc(C(=O)Nc3ccccc3N)cc2)Oc2c(NC(=O)c3ccc(-c4nccs4)cc3)cccc2C1=O | -33.5%
COc1ccc2c3c([nH]c2c1)[C@@H](CO)N(C(=O)Nc1cccc(F)c1)CC31CCN(S(=O)(=O)c2ccccc2)CC1 | 80.9% (active)
COc1ccccc1NC(=O)CSc1nnc(Cn2nnc(-c3ccccc3)n2)n1-c1ccccc1 | -41.2% [at 12.3 µM]
COc1ccccc1-c1cnc2c(c1)C(=O)N([C@@H](C)CO)C[C@H](C)[C@H](CN(C)C(=O)c1ccncc1)O2 | 2.54%
C[C@@H]1CCCCO[C@@H](CN(C)CC2CC2)[C@H](C)CN([C@H](C)CO)C(=O)c2cc(NC(=O)C3CCCCC3)ccc2O1 | -2.41%
O=C(C[C@@H]1C[C@@H]2c3cc(NS(=O)(=O)c4ccc(F)cc4)ccc3O[C@@H]2[C@H](CO)O1)NCc1ccccc1F | 90.3% (active)
COc1ccc(S(=O)(=O)N(C)C[C@H]2OCCCC[C@@H](C)Oc3ccc(NC(=O)c4ccncc4)cc3C(=O)N([C@H](C)CO)C[C@@H]2C)cc1 | 13.6%
C[C@H](CO)N1C[C@H](C)[C@@H](CN(C)C(=O)CCC(F)(F)F)OCCCC[C@H](C)Oc2ccc(NC(=O)C3CCCCC3)cc2C1=O | -45.1%
COCC(=O)N1C[C@@H](C)[C@H](OC)CN(C)C(=O)c2ccc(NC(=O)c3ccc(OC)cc3)cc2OC[C@@H]1C | 58.2% (active)
Cc1ccccc1S(=O)(=O)N[C@H]1CC[C@H](CCn2cc(-c3ccc(F)cc3)nn2)O[C@H]1CO | 4.55%
COc1cccc(CNc2nc(NCc3ccccc3OC)nc3ccsc23)c1 | 72.3% [at 12.3 µM] (active)
CC1CCN(C(=O)c2cccc(S(=O)(=O)N3CCCc4ccccc43)c2)CC1 | 39.9% [at 12.3 µM]
C[C@@H]1CCCCO[C@H](CN(C)C(=O)C2CCCCC2)[C@@H](C)CN([C@H](C)CO)C(=O)c2cc(NC(=O)C3CCCCC3)ccc2O1 | 13.6%
COc1ccc(NC(=O)Nc2ccc3c(c2)CC(=O)N([C@@H](C)CO)C[C@H](C)[C@@H](CN(C)S(=O)(=O)c2cn(C)cn2)O3)cc1 | 13%
CCCCCCOc1ccc(OC(=O)c2cccnc2)cc1 | 58.2% [at 12.3 µM] (active)
O=C1[C@H]2[C@@H](c3ccc(Cl)cc3)N3C(=O)N(c4cccc(F)c4)C(=O)[C@@]3(Cc3ccccc3)[C@H]2C(=O)N1C1CCCCC1 | 1.92% [at 12.3 µM]
C[C@H](CO)N1C[C@H](C)[C@@H](CN(C)C(=O)C2CC2)Oc2cc(-c3cccc(C#N)c3)ccc2S1(=O)=O | 6.81%
C[C@@H]1CN([C@@H](C)CO)C(=O)c2cc(N(C)C)ccc2O[C@H]1CN(C)Cc1ccc(C(F)(F)F)cc1 | 14.9%
CN1C(=O)c2cc(NC(=O)c3cccs3)ccc2OC[C@H]2O[C@@H](CC(=O)NCC3CC3)CC[C@@H]21 | 3.56%

SMILES | inhibition
COc1ccc(C(CNC(=O)COc2ccccc2OC)N2CCCCC2)cc1 (configuration not stated) | 1.58% [at 12.3 µM]
Cc1noc(C)c1C(=O)N(C)C[C@H]1OCc2ccccc2-c2c(n(C)c3ccccc23)C(=O)N([C@@H](C)CO)C[C@H]1C | -3.54%
CO[C@@H]1CN(C)C(=O)c2ccc(NC(=O)c3cccc(Oc4ccccc4)c3)cc2OC[C@H](C)NC[C@@H]1C | 12.8%
Cn1c(=O)c2c(nc(NCCNC(=O)c3ccco3)n2Cc2ccccc2F)n(C)c1=O | 0.989% [at 12.3 µM]
C[C@@H]1CN([C@H](C)CO)C(=O)c2cccc(NS(C)(=O)=O)c2O[C@@H]1CN(C)C(=O)Nc1cccc2ccccc12 | -1.18%
Cc1ccc(S(=O)(=O)N(C)C[C@@H]2Oc3ccc(NC(=O)Cc4ccccc4)cc3CC(=O)N([C@H](C)CO)C[C@H]2C)cc1 | 14.2%
Cc1cccc(NC(=O)c2nc[nH]c2C(=O)NCC(=O)OCc2ccccc2)c1 | 55.2% [at 12.3 µM] (active)
CCCCNc1nc2c(c(=O)n(C)c(=O)n2C)n1Cc1cccc(OC)c1 | 88.5% [at 12.3 µM] (active)
C[C@@H]1CN([C@@H](C)CO)C(=O)c2cc(NC(=O)c3ccncc3)ccc2O[C@@H]1CN(C)Cc1ccncc1 | 85.6% (active)
C/C(=N/NC(=O)c1ccncc1)c1ccc2c(c1)OCO2 | -13.1% [at 12.3 µM]
Cc1occc1C(=O)Nc1cccc(S(=O)(=O)N2CCOCC2)c1 | -25.4% [at 12.3 µM]
Cc1noc(C)c1NC(=O)Nc1cccc2c1O[C@@H](CN(C)CC1CCCCC1)[C@H](C)CN([C@@H](C)CO)C2=O | -120%
COCC(=O)N1C[C@@H](C)[C@H](OC)CN(C)C(=O)c2cc(NC(=O)c3cc(C)on3)ccc2OC[C@@H]1C | -4.38%
CCC(=O)N(C)C[C@H]1Oc2ncc(-c3ccccc3OC)cc2C(=O)N([C@H](C)CO)C[C@H]1C | -7.79%
C[C@H]1CCCCO[C@@H](CN(C)Cc2ccc(C(F)(F)F)cc2)[C@@H](C)CN([C@@H](C)CO)C(=O)c2cc(NC(=O)Nc3ccccc3)ccc2O1 | 86.8% (active)
Cc1ccc(S(=O)(=O)Nc2ccc3c(c2)C(=O)N([C@H](C)CO)C[C@H](C)[C@H](CN(C)S(=O)(=O)c2ccc(F)cc2)OCCCC[C@@H](C)O3)cc1 | -11.1%
C[C@H]1CN([C@@H](C)CO)C(=O)c2ccccc2-c2ccccc2CO[C@H]1CN(C)S(=O)(=O)c1ccccc1C#N | 66.4% (active)
CC(C)NC(=O)Nc1ccc2c(c1)CC(=O)N([C@@H](C)CO)C[C@@H](C)[C@@H](CN(C)S(=O)(=O)c1ccccc1)O2 | 4.16%
N#C[C@H]1[C@H](c2ccc(-c3ccccc3)cc2)[C@@H](CO)N1C(=O)Cc1ccccc1 | -31.2%
O=C(NC[C@H]1CC[C@@H]2[C@@H](CN2S(=O)(=O)c2ccccc2F)O1)C1CCCCC1 | 5.54%
CN1C(=O)c2cc(NC(=O)c3cscn3)ccc2OC[C@H]2O[C@@H](CC(=O)NCC3CC3)CC[C@H]21 | -0.83%
CNC(=O)c1ccsc1NC(=O)c1ccc(S(=O)(=O)N2CCOCC2)cc1 | -27.2% [at 12.3 µM]
COc1ccccc1S(=O)(=O)Nc1ccc2c(c1)C(=O)N(C)C[C@H](OC)[C@H](C)CN[C@H](C)CO2 | -20.4%
CNC(=O)C[C@@H]1CC[C@H]2[C@@H](COc3ccc(NC(=O)NCc4ccccc4)cc3C(=O)N2C)O1 | -0.208%
